ChEMBL document CHEMBL1961873, “Compounds: GSK PKIS; Assays: Nanosyn kinase panel” (2012)

Columns and labels:
[1] = biological target: Calcium/calmodulin-dependent protein kinase type II subunit alpha (Homo sapiens) (UniProt Q9UQM7); conditions: at 1 µM;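 further: reported value is a mean percent inhibition of CAMK2A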
[2] = biological target: Calcium/calmodulin-dependent protein kinase type II subunit delta (Homo sapiens) (UniProt Q13557); conditions: at 0.1 µM
[3] = biological target: Calcium/calmodulin-dependent protein kinase type II subunit delta (Homo sapiens) (UniProt Q13557); conditions: at 1 µM
[4] = biological target: T1, Calcium/calmodulin-dependent protein kinase type IV (Homo sapiens) (UniProt Q16566); conditions: at 0.1 µM
T1 sequence (whole entry): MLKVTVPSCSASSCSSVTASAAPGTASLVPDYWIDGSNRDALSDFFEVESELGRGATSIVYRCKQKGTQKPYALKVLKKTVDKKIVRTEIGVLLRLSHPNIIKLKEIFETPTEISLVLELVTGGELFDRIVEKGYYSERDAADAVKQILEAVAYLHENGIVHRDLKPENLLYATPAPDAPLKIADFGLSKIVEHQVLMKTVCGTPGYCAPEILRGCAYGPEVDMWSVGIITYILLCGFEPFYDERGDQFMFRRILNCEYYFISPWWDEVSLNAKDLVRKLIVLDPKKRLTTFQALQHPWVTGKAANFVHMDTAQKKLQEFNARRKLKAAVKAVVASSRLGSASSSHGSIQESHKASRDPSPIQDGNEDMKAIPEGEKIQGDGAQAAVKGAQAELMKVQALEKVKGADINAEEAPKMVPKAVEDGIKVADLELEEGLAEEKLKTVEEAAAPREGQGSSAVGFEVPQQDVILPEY

[5] = biological target: T1, Calcium/calmodulin-dependent protein kinase type IV (Homo sapiens); conditions: at 1 µM
[6] = biological target: T2, Serine/threonine-protein kinase Chk1 (Homo sapiens) (UniProt O14757); conditions: at 0.1 µM
T2 sequence (whole entry): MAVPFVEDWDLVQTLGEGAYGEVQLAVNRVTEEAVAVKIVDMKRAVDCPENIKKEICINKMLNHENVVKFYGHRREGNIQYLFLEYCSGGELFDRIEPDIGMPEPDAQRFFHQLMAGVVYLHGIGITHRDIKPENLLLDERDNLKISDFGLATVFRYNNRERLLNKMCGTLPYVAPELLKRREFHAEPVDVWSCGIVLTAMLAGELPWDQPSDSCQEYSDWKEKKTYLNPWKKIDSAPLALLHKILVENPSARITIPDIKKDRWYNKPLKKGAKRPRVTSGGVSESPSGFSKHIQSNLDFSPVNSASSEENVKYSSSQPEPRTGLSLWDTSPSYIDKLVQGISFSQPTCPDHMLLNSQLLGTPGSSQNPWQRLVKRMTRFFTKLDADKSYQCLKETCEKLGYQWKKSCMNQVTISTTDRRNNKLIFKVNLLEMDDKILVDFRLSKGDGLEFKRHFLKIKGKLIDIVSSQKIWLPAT

[7] = biological target: T2, Serine/threonine-protein kinase Chk1 (Homo sapiens); conditions: at 1 µM
[8] = biological target: Serine/threonine-protein kinase Chk2 (Homo sapiens) (UniProt O96017); conditions: at 0.1 µM
[9] = biological target: Serine/threonine-protein kinase Chk2 (Homo sapiens) (UniProt O96017); conditions: at 1 µM
[10] = biological target: Death-associated protein kinase 1 (Homo sapiens) (UniProt P53355); conditions: at 0.1 µM
[11] = biological target: Death-associated protein kinase 1 (Homo sapiens) (UniProt P53355); conditions: at 1 µM
[12] = biological target: T3, Serine/threonine-protein kinase DCLK2 (Homo sapiens) (UniProt Q8N568); conditions: at 0.1 µM
T3 sequence (whole entry): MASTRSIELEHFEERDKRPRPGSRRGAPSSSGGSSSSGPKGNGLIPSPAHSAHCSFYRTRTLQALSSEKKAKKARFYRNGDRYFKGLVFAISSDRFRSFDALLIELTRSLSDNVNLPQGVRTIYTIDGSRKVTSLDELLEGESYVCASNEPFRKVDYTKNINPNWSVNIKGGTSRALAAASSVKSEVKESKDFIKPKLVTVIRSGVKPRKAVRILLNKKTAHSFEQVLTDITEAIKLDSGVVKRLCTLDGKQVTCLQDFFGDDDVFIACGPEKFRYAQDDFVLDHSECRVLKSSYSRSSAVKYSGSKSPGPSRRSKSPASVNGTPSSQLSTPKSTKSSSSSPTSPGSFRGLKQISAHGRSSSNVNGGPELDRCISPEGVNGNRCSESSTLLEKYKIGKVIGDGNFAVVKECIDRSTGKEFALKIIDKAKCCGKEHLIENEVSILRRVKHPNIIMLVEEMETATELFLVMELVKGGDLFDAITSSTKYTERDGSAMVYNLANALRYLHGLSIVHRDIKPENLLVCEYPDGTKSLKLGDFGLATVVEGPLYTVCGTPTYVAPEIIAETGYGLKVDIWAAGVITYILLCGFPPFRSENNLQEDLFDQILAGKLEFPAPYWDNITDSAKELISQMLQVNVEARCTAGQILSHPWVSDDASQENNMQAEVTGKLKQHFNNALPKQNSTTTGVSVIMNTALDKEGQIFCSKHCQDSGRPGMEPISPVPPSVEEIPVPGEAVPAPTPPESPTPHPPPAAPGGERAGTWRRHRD

[13] = biological target: T3, Serine/threonine-protein kinase DCLK2 (Homo sapiens); conditions: at 1 µM
[14] = biological target: MAP kinase-activated protein kinase 2 (Homo sapiens) (UniProt P49137); conditions: at 0.1 µM
[15] = biological target: MAP kinase-activated protein kinase 2 (Homo sapiens) (UniProt P49137); conditions: at 1 µM
[16] = biological target: MAP kinase-activated protein kinase 3 (Homo sapiens) (UniProt Q16644); conditions: at 0.1 µM
[17] = biological target: MAP kinase-activated protein kinase 3 (Homo sapiens) (UniProt Q16644); conditions: at 1 µM
[18] = biological target: Serine/threonine-protein kinase MARK1 (Homo sapiens) (UniProt Q9P0L2); conditions: at 0.1 µM
[19] = biological target: Serine/threonine-protein kinase MARK1 (Homo sapiens) (UniProt Q9P0L2); conditions: at 1 µM
[20] = biological target: MAP/microtubule affinity-regulating kinase 3 (Homo sapiens) (UniProt P27448); conditions: at 0.1 µM;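 further: mean percent inhibition of MARK3 kinase activity, measured within the GSK PKIS screening panel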
MAP/microtubule affinity-regulating kinase 3 (Homo sapiens), sequence (P27448 whole entry, looked up): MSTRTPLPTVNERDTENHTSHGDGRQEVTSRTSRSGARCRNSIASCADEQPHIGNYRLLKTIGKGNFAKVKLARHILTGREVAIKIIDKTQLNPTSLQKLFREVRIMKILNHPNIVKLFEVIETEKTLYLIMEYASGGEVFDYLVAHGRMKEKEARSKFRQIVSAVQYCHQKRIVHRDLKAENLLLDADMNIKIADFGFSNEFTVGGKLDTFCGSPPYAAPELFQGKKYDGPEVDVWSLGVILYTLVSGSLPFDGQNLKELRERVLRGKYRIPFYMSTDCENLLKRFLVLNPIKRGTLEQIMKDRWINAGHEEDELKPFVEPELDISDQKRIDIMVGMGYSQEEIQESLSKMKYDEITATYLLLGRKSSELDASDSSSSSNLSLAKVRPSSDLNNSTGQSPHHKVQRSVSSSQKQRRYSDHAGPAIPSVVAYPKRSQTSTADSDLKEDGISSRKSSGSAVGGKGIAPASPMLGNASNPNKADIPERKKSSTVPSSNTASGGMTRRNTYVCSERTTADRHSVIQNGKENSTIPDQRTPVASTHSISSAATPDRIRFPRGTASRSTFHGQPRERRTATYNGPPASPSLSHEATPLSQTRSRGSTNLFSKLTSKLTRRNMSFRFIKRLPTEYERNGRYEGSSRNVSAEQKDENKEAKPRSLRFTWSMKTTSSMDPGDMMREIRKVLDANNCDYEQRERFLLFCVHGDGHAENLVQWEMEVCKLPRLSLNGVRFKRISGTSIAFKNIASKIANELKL

Serine/threonine-protein kinase Chk2 (Homo sapiens), sequence (O96017 whole entry): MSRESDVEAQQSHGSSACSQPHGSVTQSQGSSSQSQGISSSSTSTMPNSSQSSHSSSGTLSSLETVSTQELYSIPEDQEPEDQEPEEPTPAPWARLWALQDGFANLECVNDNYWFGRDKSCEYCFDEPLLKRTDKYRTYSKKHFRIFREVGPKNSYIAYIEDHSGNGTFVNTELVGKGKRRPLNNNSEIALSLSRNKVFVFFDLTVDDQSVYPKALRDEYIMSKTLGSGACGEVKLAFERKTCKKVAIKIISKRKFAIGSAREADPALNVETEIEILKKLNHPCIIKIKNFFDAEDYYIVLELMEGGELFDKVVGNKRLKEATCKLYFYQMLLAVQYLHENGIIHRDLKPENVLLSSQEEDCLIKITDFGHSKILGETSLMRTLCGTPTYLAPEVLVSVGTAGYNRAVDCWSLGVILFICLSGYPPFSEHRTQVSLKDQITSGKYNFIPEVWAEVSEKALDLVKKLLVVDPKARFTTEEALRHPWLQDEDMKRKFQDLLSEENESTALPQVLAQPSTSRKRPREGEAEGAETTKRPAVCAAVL
Calcium/calmodulin-dependent protein kinase type II subunit alpha (Homo sapiens), sequence (Q9UQM7 whole entry): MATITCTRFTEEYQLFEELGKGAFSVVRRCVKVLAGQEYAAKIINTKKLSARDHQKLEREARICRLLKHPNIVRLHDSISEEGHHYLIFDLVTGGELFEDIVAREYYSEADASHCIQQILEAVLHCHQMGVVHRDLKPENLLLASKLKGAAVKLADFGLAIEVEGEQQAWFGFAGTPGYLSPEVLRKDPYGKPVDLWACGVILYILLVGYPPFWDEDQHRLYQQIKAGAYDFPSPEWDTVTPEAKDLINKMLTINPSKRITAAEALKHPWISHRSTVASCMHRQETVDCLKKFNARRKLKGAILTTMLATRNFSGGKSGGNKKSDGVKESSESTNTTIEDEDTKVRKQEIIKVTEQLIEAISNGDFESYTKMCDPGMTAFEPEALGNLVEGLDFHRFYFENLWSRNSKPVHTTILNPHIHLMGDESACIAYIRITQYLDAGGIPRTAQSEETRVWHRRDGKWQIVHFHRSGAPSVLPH
MAP kinase-activated protein kinase 3 (Homo sapiens), sequence (Q16644 whole entry, looked up): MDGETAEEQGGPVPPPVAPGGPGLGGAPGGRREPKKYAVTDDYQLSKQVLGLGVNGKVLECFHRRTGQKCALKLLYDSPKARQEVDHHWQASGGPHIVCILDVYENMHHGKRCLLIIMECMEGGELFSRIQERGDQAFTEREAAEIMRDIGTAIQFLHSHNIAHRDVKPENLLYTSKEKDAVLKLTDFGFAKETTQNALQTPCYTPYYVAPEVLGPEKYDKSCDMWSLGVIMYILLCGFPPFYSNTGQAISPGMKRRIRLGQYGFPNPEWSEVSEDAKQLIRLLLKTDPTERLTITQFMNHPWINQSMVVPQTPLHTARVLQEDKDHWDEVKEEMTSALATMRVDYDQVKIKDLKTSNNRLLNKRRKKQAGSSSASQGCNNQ
Serine/threonine-protein kinase MARK1 (Homo sapiens), sequence (Q9P0L2 whole entry, looked up): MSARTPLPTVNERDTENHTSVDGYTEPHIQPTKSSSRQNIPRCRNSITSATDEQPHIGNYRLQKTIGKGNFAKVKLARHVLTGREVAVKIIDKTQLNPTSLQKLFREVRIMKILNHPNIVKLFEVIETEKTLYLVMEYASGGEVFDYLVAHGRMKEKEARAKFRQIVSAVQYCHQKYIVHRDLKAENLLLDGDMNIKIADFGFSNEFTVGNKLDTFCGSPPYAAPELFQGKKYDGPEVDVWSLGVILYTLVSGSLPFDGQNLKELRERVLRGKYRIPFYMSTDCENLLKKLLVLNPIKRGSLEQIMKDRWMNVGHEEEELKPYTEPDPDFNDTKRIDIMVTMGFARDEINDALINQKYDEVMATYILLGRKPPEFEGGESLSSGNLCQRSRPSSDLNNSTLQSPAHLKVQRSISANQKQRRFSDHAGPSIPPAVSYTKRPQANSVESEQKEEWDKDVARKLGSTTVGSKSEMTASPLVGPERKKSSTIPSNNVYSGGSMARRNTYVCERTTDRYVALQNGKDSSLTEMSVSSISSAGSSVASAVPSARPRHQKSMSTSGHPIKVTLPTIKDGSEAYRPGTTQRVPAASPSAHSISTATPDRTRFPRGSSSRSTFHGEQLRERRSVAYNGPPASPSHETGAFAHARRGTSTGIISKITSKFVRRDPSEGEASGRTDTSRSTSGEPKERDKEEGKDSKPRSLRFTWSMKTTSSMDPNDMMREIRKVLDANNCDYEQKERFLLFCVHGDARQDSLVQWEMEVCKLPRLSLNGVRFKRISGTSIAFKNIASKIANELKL
Death-associated protein kinase 1 (Homo sapiens), sequence (P53355 whole entry, looked up): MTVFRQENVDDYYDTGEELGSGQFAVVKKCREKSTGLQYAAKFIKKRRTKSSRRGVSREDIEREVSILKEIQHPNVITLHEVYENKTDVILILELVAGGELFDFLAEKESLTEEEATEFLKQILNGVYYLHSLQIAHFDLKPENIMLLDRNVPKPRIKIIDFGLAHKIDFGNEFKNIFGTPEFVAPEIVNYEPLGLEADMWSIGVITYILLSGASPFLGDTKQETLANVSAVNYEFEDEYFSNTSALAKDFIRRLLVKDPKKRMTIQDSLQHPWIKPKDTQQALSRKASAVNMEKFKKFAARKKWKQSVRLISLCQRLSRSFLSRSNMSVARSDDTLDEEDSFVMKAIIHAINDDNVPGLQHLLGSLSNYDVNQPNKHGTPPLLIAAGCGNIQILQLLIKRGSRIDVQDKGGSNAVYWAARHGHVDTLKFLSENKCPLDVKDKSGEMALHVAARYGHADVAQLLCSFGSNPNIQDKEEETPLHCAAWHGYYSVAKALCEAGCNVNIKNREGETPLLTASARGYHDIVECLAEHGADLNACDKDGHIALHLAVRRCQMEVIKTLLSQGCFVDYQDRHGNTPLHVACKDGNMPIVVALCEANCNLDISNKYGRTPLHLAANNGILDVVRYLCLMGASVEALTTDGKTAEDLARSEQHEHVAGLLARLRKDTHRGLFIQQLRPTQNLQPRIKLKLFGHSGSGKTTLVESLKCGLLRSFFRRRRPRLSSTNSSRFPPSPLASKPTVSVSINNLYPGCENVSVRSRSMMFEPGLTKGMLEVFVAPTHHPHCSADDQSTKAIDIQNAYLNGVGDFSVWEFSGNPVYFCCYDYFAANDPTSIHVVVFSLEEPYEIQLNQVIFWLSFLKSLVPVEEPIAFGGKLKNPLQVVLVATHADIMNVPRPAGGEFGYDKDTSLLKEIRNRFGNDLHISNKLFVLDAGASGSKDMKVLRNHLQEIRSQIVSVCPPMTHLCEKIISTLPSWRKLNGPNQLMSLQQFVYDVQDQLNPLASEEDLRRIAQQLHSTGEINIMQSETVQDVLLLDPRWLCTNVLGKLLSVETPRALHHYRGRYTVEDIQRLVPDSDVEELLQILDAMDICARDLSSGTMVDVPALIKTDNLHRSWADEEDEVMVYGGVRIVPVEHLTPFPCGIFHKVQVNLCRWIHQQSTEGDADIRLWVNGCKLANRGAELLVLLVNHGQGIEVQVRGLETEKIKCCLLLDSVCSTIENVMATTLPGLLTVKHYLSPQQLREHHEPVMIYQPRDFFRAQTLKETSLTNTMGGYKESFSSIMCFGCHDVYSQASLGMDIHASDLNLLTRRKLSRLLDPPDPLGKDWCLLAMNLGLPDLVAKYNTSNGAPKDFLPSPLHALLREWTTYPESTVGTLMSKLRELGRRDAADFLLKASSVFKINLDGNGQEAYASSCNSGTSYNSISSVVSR
Calcium/calmodulin-dependent protein kinase type II subunit delta (Homo sapiens), sequence (Q13557 whole entry): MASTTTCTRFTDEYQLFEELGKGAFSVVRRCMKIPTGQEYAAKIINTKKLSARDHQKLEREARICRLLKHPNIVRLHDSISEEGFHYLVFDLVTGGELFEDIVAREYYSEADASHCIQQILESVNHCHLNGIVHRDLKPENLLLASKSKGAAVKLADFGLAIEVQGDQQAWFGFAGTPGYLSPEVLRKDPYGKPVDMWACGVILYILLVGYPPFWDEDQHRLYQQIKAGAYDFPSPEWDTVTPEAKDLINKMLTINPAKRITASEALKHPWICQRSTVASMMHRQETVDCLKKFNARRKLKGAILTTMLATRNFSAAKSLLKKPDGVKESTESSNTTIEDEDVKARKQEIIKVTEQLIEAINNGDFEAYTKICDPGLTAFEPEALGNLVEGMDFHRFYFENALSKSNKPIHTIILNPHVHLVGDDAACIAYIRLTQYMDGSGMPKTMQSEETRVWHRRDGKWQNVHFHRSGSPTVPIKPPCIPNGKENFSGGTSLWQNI

| SMILES | inhibition [1] | inhibition [2] | inhibition [3] | inhibition [4] | inhibition [5] | inhibition [6] | inhibition [7] | inhibition [8] | inhibition [9] | inhibition [10] | inhibition [11] | inhibition [12] | inhibition [13] | inhibition [14] | inhibition [15] | inhibition [16] | inhibition [17] | inhibition [18] | inhibition [19] | inhibition [20] |
| --- | --- | --- | --- | --- | --- | --- | --- | --- | --- | --- | --- | --- | --- | --- | --- | --- | --- | --- | --- | --- |
| CCS(=O)(=O)c1ccc(OC)c(Nc2ncc(-c3cccc(-c4ccccc4F)c3)o2)c1 | 3.98% | 1.21% | 11.6% | 1.15% | 1.5% | 1.03% | 2.03% | -0.11% | -0.35% | -0.16% | -0.11% | 1.37% | -3.8% | 0.06% | -0.23% | 1.08% | 1.04% | 1.41% | 0.75% | -0.41% |
| O=C(Nc1n[nH]c2cc(-c3ccccc3)ccc12)C1CC1 | 2.25% | 3.79% | 3.53% | -1.93% | -1.21% | 2.36% | 5.48% | 2.81% | 3.79% | 5.91% | 7.04% | 0.55% | 1.05% | 3.04% | 2.8% | 5.91% | 4.31% | 4.97% | 9.42% | 5.89% |
| COc1cccc(/C=N/Nc2ncnc3c2cnn3-c2cccc(OC)c2)c1 | 1.28% | 3.36% | 6.18% | -0.53% | 0.8% | -0.79% | -1.62% | 3.83% | 4.99% | -0.06% | -2.35% | -0.11% | 1.93% | 2.15% | 2.31% | 2.37% | 2.33% | 0.69% | 2.26% | -0.24% |
| COc1cc(Nc2ncc3c(C)nc(-c4cccc(C(F)(F)F)c4)n3n2)cc(OC)c1OC | 2% | 3.19% | 5.08% | -2% | -3.22% | 1.23% | 5.15% | 6.47% | 9.62% | -0.52% | 1.2% | 0.76% | -1.04% | 1.86% | 2.09% | 4.68% | 5.16% | 2.7% | 15.5% | 1.84% |
| c1ccc(-c2n[nH]cc2-c2ccnc(-c3ccc(OCCN4CCOCC4)cc3)c2)nc1 | 0.85% | -1.29% | -0.13% | -0.9% | 0.4% | 1.01% | -1.98% | 3.21% | 2.24% | 1% | 1.17% | 4.23% | 4.29% | 0.95% | 0.98% | 0.91% | 8% | 4.58% | 4.86% | 7.18% |
| Fc1ccc(-c2nc3n(c2-c2ccncc2)CCS3)cc1 | 3.82% | 4.18% | 4.28% | 0.62% | 0.23% | 0.32% | 3.69% | 2.74% | 3.47% | 2.36% | 2.21% | -0.75% | -3.53% | 0.87% | 0.79% | 8.6% | 19.8% | 4.51% | 4.67% | 3.87% |
| O=C(Nc1n[nH]c2cc(-c3cc(F)ccc3F)ccc12)C1CC1 | 2.68% | 3.1% | 25.3% | 1.86% | 1.99% | -0.4% | 1.41% | 2.67% | 3.25% | -0.82% | -0.43% | 1.87% | 0.55% | 1.65% | 1.03% | 3.84% | 3.99% | 2.47% | 5.89% | 2.76% |
| COC(=O)Nc1nc2ccc(Sc3ccc(NC(=O)Nc4cc(C(F)(F)F)ccc4F)cc3)cc2[nH]1 | 4.35% | 1.39% | 2.79% | 0.44% | 1.75% | 2.81% | 1.17% | -0.98% | 0.37% | 3.64% | 4.23% | -1.02% | 0.05% | 0.97% | 0.6% | 4.28% | 12.6% | 1.73% | 2.38% | 1.35% |
| NS(=O)(=O)c1ccc(N/N=C2\C(=O)Nc3ccc(C(=O)NCCCn4ccnc4)cc32)cc1 | 4.11% | 2.56% | 8.04% | -1.35% | -4.25% | 10.4% | 19.3% | 10.6% | 19% | 11.1% | 14.2% | 1.59% | 2.86% | 4.69% | 5.55% | 9.93% | 10.6% | 5.69% | 22.3% | 1.88% |
| CCc1ccc(Oc2nccc(-c3c(-c4ccc(F)cc4)ncn3C3CCNCC3)n2)cc1 | 5.86% | 4.44% | 7.05% | 2.89% | 5.14% | 4.54% | 6.62% | 3.02% | 5.66% | 4.58% | 4.64% | -0.57% | 1.55% | 1.96% | 3.67% | 36.5% | 37.5% | 3.13% | 7.96% | 3.13% |
| COc1ccc2cc(-c3c(-c4ccncc4)nc(-c4ccc([S+](C)[O-])cc4C)n3C)ccc2c1 (stereo not given) | -1.04% | -0.62% | 0.45% | 0.58% | 1.17% | -4.29% | -9.96% | -6.42% | -5.67% | -9.46% | -9.4% | -1.12% | 5.6% | -3.43% | -3.96% | -6.68% | -5.38% | -1.01% | -1.81% | 0.61% |
| COc1cc2ncn(-c3cc(OCCc4ccccc4)c(C(N)=O)s3)c2cc1OC | 2.38% | 2.83% | 3.66% | 1.62% | 0.6% | 1.61% | 7.39% | 1.58% | 4.01% | 2.25% | 1.51% | 0.43% | 0.05% | 0.61% | 1.03% | 2.1% | 4.28% | 3.11% | 3.45% | 3.88% |
| C#Cc1cccc(Nc2ncnc3ccc(OCCCCNCCS(C)(=O)=O)cc23)c1 | 3.33% | 3% | 5.51% | -0.65% | -2.02% | 1.45% | 4.94% | 2.64% | 7.73% | 3.32% | 2.74% | -0.45% | -4.44% | 2.15% | 1.98% | 4.84% | 4.44% | 5.11% | 8.02% | 5.17% |
